# Counter-ions that a name gives are not always drawn.
# Tested on: U-2932
# Assay: growth inhibition by drug alone (1 - RLU/untreated control) (fraction); higher = stronger inhibition
# Details: 1000 nM; time (day): 3; 177Lu-lilotomab satetraxetan 0 ug/ml
# Procedure, shortened: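 A radiolabelled anti-CD37 antibody conjugate (~600 MBq/mg) was applied for 18 h at 0.5 µg/ml to RIVA and 1 µg/ml to U-2932 cells, with untreated cells run alongside. All cells were washed and seeded at 3,000 cells/well onto library-printed plates at 10/100 nM (RIVA) or 10/1,000 nM (U-2932). Growth inhibition was based on RealTime-Glo luminescence compared with untreated no-drug wells. Daily reads began on day 3 after 1 h at 37°C, with each value being 1 − RLU/mean of the 48 such wells on that plate.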
row,SMILES,growth inhibition by drug alone
1,CNCc1ccc(-c2[nH]c3cc(F)cc4c3c2CCNC4=O)cc1,0.0442
2,O=C(O)c1ccc(-c2c[nH]c3ncc(-c4ccccc4)cc23)cc1C1CCCC1,-0.0285
3,CC(=O)c1c(C)c2cnc(Nc3ccc(N4CCNCC4)cn3)nc2n(C2CCCC2)c1=O,-0.0353
4,CCN(CC)CCCCNc1ncc2cc(-c3cc(OC)cc(OC)c3)c(NC(=O)NC(C)(C)C)nc2n1,-0.114
5,CCC(C)(C)C(=O)O[C@H]1C[C@@H](C)C=C2C=C[C@H](C)[C@H](CC[C@@H]3C[C@@H](O)CC(=O)O3)[C@H]21 [Simvastatin (Zocor)],-0.019
6,CC[C@H](Nc1ncnc2[nH]cnc12)c1nc2cccc(F)c2c(=O)n1-c1ccccc1,0.567
7,CC(C=CC(=O)NO)=CC(C)C(=O)c1ccc(N(C)C)cc1 (stereo unspecified) [Trichostatin A (TSA)],0.98
8,COc1ccc2c3n(c(=NC(=O)c4cccnc4)nc2c1OC)CCN3,0.165
9,NC(=O)c1ccc(-c2nc(-c3ccccn3)c(-c3ccc4c(c3)OCO4)[nH]2)cc1,0.0294
10,CNC(=O)c1cc(Oc2ccc(NC(=O)Nc3ccc(Cl)c(C(F)(F)F)c3)c(F)c2)ccn1 [Regorafenib (BAY 73-4506)],0.26
11,Cc1cnc(Nc2ccc(OCCN3CCCC3)cc2)nc1Nc1cccc(S(=O)(=O)NC(C)(C)C)c1,0.149
12,CCOc1ccc(Nc2nc(-c3c(C)nc4ccccn34)cs2)cc1,0.961
13,CC(C)C[C@H](NC(=O)[C@H](Cc1ccccc1)NC(=O)c1cnccn1)B(O)O [Bortezomib (Velcade)],0.985
14,O=C1CN2Cc3c(ccc(Cl)c3Cl)N=C2N1 [Anagrelide],0.102
15,Cc1cc(Nc2cc(N3CCN(C)CC3)nc(/C=C/c3ccccc3)n2)n[nH]1,0.102
16,CCc1cc(Nc2nccc(-c3c(-c4ccc(OC)c(C(=O)Nc5c(F)cccc5F)c4)nc4ccccn34)n2)c(OC)cc1N1CCC(N2CCN(S(C)(=O)=O)CC2)CC1,-0.14
17,O=C1CN2Cc3c(ccc(Cl)c3Cl)N=C2N1 [Anagrelide hydrochloride],0.0693
18,O=C(NCCCNc1nc(Nc2cccc(NC(=O)N3CCCC3)c2)ncc1I)c1cccs1,0.0736
19,CCC[C@H](NC(=O)/C(C#N)=C/c1cccc(Br)n1)c1ccccc1,0.0251

row,SMILES,growth inhibition by drug alone
1,COc1cc2nc(N3CCCN(C)CC3)nc(NC3CCN(Cc4ccccc4)CC3)c2cc1OC,0.00727
2,C#Cc1cccc(Nc2ncnc3cc(OCCOC)c(OCCOC)cc23)c1 [Erlotinib HCl],0.731
3,CN(C)c1ccccc1CN1CCCN(Cc2ccccc2N(C)C)C1c1ccncc1,-0.0515
4,COc1cc2c(NC3CCN(C)CC3)nc(N3CCCN(C)CC3)nc2cc1OCCCN(C)C,-0.0483
5,COc1ccc(COc2cc3oc(=O)c4cc(C(C)O)ccc4c3cc2OC)cc1 (stereo unspecified) [Palomid 529],-0.0247
6,CO[C@@H](C(=O)N1Cc2[nH]nc(NC(=O)c3ccc(N4CCN(C)CC4)cc3)c2C1)c1ccccc1,0.206
7,Cn1cc(C2=C(c3ccc(Cl)cc3Cl)C(=O)NC2=O)c2ccccc21,-0.0209
8,CCc1ccc(CCOc2ccc(CC3SC(=O)NC3=O)cc2)nc1 (stereo unspecified) [Pioglitazone (Actos)],-0.0965
9,O=C(O)C1(C(=O)O)CCC1.[NH2-].[NH2-].[Pt+2] [Carboplatin],-0.0124
10,CS(=O)(=O)c1ccc(C(=O)Nc2ccc(Cl)c(-c3ccccn3)c2)c(Cl)c1 [Vismodegib (GDC-0449)],0.0775
11,OCCn1cc(-c2ccc3c(c2)CC/C3=N\O)c(-c2ccncc2)n1,-0.112
12,CC[C@@H]1C(=O)N(C)c2cnc(Nc3ccc(C(=O)NC4CCN(C)CC4)cc3OC)nc2N1C1CCCC1,0.953
13,CC[C@]1(O)C[C@H]2CN(CCc3c([nH]c4ccccc34)[C@@](C(=O)OC)(c3cc4c(cc3OC)N(C=O)[C@H]3[C@@](O)(C(=O)OC)[C@H](OC(C)=O)[C@]5(CC)C=CCN6CC[C@]43[C@@H]65)C2)C1 [Vincristine],0.964
14,CC(C)(C)c1ccc(S(=O)(=O)/C=C/C#N)cc1,0.386
15,Cc1cn(-c2cc(NC(=O)c3ccc(C)c(Nc4nccc(-c5cccnc5)n4)c3)cc(C(F)(F)F)c2)cn1 [Nilotinib (AMN-107)],-0.0166
16,CC(C)(C#N)c1cc(Cn2cncn2)cc(C(C)(C)C#N)c1 [Anastrozole],0.0109
17,C=CCn1c(=O)c2cnc(Nc3ccc(N4CCN(C)CC4)cc3)nc2n1-c1cccc(C(C)(C)O)n1,0.86
18,Cn1cnc(N)c2ncnc1-2 [3-Methyladenine],0.00855
19,CCc1c2c(nc3ccc(OC(=O)N4CCC(N5CCCCC5)CC4)cc13)-c1cc3c(c(=O)n1C2)COC(=O)[C@]3(O)CC [Irinotecan HCl Trihydrate (Campto)],0.841

# Same assay, conditions: 1000 nM; time (day): 4; 177Lu-lilotomab satetraxetan 0 ug/ml
row,SMILES,growth inhibition by drug alone
1,CNCc1ccc(-c2[nH]c3cc(F)cc4c3c2CCNC4=O)cc1,0.0462
2,O=C(O)c1ccc(-c2c[nH]c3ncc(-c4ccccc4)cc23)cc1C1CCCC1,-0.0484
3,CC(=O)c1c(C)c2cnc(Nc3ccc(N4CCNCC4)cn3)nc2n(C2CCCC2)c1=O,-0.0097
4,CCN(CC)CCCCNc1ncc2cc(-c3cc(OC)cc(OC)c3)c(NC(=O)NC(C)(C)C)nc2n1,-0.0849
5,CCC(C)(C)C(=O)O[C@H]1C[C@@H](C)C=C2C=C[C@H](C)[C@H](CC[C@@H]3C[C@@H](O)CC(=O)O3)[C@H]21 [Simvastatin (Zocor)],-0.0256
6,CC[C@H](Nc1ncnc2[nH]cnc12)c1nc2cccc(F)c2c(=O)n1-c1ccccc1,0.374
7,CC(C=CC(=O)NO)=CC(C)C(=O)c1ccc(N(C)C)cc1 (stereo unspecified) [Trichostatin A (TSA)],0.983
8,COc1ccc2c3n(c(=NC(=O)c4cccnc4)nc2c1OC)CCN3,0.128
9,NC(=O)c1ccc(-c2nc(-c3ccccn3)c(-c3ccc4c(c3)OCO4)[nH]2)cc1,0.069
10,CNC(=O)c1cc(Oc2ccc(NC(=O)Nc3ccc(Cl)c(C(F)(F)F)c3)c(F)c2)ccn1 [Regorafenib (BAY 73-4506)],0.284
11,Cc1cnc(Nc2ccc(OCCN3CCCC3)cc2)nc1Nc1cccc(S(=O)(=O)NC(C)(C)C)c1,0.111
12,CCOc1ccc(Nc2nc(-c3c(C)nc4ccccn34)cs2)cc1,0.972
13,CC(C)C[C@H](NC(=O)[C@H](Cc1ccccc1)NC(=O)c1cnccn1)B(O)O [Bortezomib (Velcade)],0.984
14,O=C1CN2Cc3c(ccc(Cl)c3Cl)N=C2N1 [Anagrelide],0.0873
15,Cc1cc(Nc2cc(N3CCN(C)CC3)nc(/C=C/c3ccccc3)n2)n[nH]1,0.0113
16,CCc1cc(Nc2nccc(-c3c(-c4ccc(OC)c(C(=O)Nc5c(F)cccc5F)c4)nc4ccccn34)n2)c(OC)cc1N1CCC(N2CCN(S(C)(=O)=O)CC2)CC1,-0.0216
17,O=C1CN2Cc3c(ccc(Cl)c3Cl)N=C2N1 [Anagrelide hydrochloride],0.0958
18,O=C(NCCCNc1nc(Nc2cccc(NC(=O)N3CCCC3)c2)ncc1I)c1cccs1,0.137
19,CCC[C@H](NC(=O)/C(C#N)=C/c1cccc(Br)n1)c1ccccc1,0.0639

row,SMILES,growth inhibition by drug alone
1,COc1cc2nc(N3CCCN(C)CC3)nc(NC3CCN(Cc4ccccc4)CC3)c2cc1OC,0.0766
2,C#Cc1cccc(Nc2ncnc3cc(OCCOC)c(OCCOC)cc23)c1 [Erlotinib HCl],0.715
3,CN(C)c1ccccc1CN1CCCN(Cc2ccccc2N(C)C)C1c1ccncc1,0.0164
4,COc1cc2c(NC3CCN(C)CC3)nc(N3CCCN(C)CC3)nc2cc1OCCCN(C)C,-0.0744
5,COc1ccc(COc2cc3oc(=O)c4cc(C(C)O)ccc4c3cc2OC)cc1 (stereo unspecified) [Palomid 529],0.00321
6,CO[C@@H](C(=O)N1Cc2[nH]nc(NC(=O)c3ccc(N4CCN(C)CC4)cc3)c2C1)c1ccccc1,0.258
7,Cn1cc(C2=C(c3ccc(Cl)cc3Cl)C(=O)NC2=O)c2ccccc21,-0.0468
8,CCc1ccc(CCOc2ccc(CC3SC(=O)NC3=O)cc2)nc1 (stereo unspecified) [Pioglitazone (Actos)],-0.0693
9,O=C(O)C1(C(=O)O)CCC1.[NH2-].[NH2-].[Pt+2] [Carboplatin],-0.0343
10,CS(=O)(=O)c1ccc(C(=O)Nc2ccc(Cl)c(-c3ccccn3)c2)c(Cl)c1 [Vismodegib (GDC-0449)],0.075
11,OCCn1cc(-c2ccc3c(c2)CC/C3=N\O)c(-c2ccncc2)n1,-0.139
12,CC[C@@H]1C(=O)N(C)c2cnc(Nc3ccc(C(=O)NC4CCN(C)CC4)cc3OC)nc2N1C1CCCC1,0.973
13,CC[C@]1(O)C[C@H]2CN(CCc3c([nH]c4ccccc34)[C@@](C(=O)OC)(c3cc4c(cc3OC)N(C=O)[C@H]3[C@@](O)(C(=O)OC)[C@H](OC(C)=O)[C@]5(CC)C=CCN6CC[C@]43[C@@H]65)C2)C1 [Vincristine],0.972
14,CC(C)(C)c1ccc(S(=O)(=O)/C=C/C#N)cc1,0.401
15,Cc1cn(-c2cc(NC(=O)c3ccc(C)c(Nc4nccc(-c5cccnc5)n4)c3)cc(C(F)(F)F)c2)cn1 [Nilotinib (AMN-107)],0.0185
16,CC(C)(C#N)c1cc(Cn2cncn2)cc(C(C)(C)C#N)c1 [Anastrozole],0.046
17,C=CCn1c(=O)c2cnc(Nc3ccc(N4CCN(C)CC4)cc3)nc2n1-c1cccc(C(C)(C)O)n1,0.895
18,Cn1cnc(N)c2ncnc1-2 [3-Methyladenine],0.0177
19,CCc1c2c(nc3ccc(OC(=O)N4CCC(N5CCCCC5)CC4)cc13)-c1cc3c(c(=O)n1C2)COC(=O)[C@]3(O)CC [Irinotecan HCl Trihydrate (Campto)],0.921
